From the supplement of paper PMC11732987, “Enantioselective OTUD7B fragment discovery through chemoproteomics screening and high-throughput optimisation” (Communications Chemistry, 2025)

Key:
Test in all cases: log2 ratio of Biotin-Ahx-Ub-VS probe labelling (fragment/DMSO); higher = less target engagement (more negative = stronger competition), active = hit call of the paper (q ≤ 0.05, log2 ratio ≤ -1)
Conditions in all cases: compound concentration: 200 uM; treatment time: 3 h
USP34 = USP34 (UniProt Q70CQ2)
Summary of the method: (§1)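 HEK293T lysate, 495 µg per sample in Tris/CHAPS/IGEPAL buffer with protease inhibitors, was treated in triplicate with fragment at 200 µM or vehicle for 3 h and then with Biotin-Ahx-Ub-VS at 0.5 µM final for 1 h. Labelled DUBs were NeutrAvidin-enriched, digested with LysC and trypsin, and run by diaPASEF LC-MS/MS. Spectronaut label-free quantities were global-median-normalised, and values are average log2 fragment/vehicle ratios by unpaired t-test on proteins with ≥2 unique peptides.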

USP36 = target: T1, USP36 (UniProt Q9P275)
T1 sequence (whole entry): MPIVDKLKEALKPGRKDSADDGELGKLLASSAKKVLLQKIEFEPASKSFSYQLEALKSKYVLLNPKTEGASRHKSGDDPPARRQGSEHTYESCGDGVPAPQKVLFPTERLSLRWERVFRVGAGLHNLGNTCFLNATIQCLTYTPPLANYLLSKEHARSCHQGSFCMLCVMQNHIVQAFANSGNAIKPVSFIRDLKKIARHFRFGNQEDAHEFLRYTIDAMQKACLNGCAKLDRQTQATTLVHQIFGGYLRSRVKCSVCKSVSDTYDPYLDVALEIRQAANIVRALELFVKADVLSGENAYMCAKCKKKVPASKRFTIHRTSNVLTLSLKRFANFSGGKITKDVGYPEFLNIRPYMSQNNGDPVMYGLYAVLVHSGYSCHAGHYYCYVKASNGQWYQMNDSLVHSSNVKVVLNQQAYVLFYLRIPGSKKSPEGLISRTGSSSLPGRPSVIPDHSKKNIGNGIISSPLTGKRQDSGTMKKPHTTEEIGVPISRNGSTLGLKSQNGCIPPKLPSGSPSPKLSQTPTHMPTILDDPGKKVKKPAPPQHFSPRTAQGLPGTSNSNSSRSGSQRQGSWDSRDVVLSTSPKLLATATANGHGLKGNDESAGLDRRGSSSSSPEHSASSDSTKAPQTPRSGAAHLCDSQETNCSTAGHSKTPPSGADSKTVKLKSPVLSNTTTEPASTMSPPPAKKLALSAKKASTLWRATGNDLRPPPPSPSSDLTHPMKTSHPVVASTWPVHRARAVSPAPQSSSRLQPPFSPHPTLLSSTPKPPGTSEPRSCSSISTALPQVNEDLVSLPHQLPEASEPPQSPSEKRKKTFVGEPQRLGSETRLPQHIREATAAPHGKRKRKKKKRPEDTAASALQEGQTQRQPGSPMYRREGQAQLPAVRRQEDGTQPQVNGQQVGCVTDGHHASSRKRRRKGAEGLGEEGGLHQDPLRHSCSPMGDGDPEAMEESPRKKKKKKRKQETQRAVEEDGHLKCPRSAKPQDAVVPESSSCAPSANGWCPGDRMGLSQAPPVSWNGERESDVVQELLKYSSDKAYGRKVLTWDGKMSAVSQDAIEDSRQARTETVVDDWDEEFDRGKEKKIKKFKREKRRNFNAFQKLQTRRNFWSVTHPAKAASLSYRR
Summary of the method: as §1

USP38 = target: T2, USP38 (UniProt Q8NB14)
T2 sequence (whole entry): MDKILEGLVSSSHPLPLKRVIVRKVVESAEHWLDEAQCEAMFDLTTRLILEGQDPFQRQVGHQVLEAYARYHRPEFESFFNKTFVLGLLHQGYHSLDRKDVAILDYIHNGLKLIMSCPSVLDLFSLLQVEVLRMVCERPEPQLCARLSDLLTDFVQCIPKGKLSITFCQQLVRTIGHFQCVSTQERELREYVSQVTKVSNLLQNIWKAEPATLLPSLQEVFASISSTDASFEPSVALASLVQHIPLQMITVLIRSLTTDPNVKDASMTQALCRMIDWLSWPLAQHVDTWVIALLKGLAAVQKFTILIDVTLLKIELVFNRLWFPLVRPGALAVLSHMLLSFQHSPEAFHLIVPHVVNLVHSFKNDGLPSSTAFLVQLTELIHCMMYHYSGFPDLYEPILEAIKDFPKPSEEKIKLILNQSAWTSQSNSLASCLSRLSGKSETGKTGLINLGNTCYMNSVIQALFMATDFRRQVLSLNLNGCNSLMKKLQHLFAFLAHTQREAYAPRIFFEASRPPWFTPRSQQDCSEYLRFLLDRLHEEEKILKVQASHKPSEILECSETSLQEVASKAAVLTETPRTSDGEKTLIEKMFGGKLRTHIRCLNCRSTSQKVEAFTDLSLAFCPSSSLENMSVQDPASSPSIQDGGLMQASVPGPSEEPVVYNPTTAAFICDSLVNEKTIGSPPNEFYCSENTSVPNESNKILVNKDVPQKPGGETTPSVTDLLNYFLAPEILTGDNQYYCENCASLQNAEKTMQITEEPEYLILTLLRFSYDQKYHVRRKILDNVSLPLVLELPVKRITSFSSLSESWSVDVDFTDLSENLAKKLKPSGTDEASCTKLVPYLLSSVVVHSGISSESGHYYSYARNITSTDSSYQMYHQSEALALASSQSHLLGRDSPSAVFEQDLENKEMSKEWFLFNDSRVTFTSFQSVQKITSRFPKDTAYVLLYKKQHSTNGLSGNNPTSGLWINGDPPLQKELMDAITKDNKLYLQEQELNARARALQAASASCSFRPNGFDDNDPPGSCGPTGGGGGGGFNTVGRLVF
Summary of the method: as §1

USP39 = target: T3, USP39 (UniProt Q53GS9)
T3 sequence (whole entry): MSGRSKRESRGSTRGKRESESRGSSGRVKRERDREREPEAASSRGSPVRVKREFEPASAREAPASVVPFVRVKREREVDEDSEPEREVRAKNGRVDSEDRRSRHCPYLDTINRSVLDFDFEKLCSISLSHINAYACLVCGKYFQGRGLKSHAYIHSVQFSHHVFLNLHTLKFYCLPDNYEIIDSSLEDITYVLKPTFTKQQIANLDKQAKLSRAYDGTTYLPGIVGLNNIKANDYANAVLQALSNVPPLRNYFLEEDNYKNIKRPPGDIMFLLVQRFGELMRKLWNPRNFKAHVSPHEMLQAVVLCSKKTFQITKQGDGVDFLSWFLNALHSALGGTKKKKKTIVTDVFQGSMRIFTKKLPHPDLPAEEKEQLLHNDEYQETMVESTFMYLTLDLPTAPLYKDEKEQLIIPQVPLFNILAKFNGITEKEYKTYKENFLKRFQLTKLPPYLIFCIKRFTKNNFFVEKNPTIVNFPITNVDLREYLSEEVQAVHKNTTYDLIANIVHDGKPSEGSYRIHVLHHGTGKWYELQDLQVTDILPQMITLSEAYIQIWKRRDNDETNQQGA
Summary of the method: as §1

USP4 = target: T4, USP4 (UniProt Q13107)
T4 sequence (whole entry): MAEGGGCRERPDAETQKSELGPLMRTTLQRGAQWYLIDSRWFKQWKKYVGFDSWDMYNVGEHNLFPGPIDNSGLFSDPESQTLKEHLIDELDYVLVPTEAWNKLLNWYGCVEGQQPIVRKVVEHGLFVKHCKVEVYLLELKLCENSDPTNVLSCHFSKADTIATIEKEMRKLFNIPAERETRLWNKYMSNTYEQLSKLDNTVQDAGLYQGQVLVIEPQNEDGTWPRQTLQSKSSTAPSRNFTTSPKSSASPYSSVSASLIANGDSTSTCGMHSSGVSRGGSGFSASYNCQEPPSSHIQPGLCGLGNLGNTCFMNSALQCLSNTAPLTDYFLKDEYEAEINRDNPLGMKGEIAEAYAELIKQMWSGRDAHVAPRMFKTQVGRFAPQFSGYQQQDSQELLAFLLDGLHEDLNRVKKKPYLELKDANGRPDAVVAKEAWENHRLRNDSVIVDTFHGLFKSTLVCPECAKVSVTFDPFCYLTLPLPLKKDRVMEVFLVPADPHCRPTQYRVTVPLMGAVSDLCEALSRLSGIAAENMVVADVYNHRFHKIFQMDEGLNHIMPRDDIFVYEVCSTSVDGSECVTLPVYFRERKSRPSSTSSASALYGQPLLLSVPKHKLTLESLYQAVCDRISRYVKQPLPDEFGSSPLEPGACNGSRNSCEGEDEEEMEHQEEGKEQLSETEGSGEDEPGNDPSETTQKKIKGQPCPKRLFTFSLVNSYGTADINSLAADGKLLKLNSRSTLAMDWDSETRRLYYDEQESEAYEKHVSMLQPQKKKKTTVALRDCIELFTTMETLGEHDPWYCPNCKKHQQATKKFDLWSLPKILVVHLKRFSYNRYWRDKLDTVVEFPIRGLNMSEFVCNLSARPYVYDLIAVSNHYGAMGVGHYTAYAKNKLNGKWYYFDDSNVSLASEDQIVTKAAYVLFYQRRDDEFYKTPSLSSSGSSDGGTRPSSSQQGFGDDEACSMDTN
Summary of the method: as §1

Measured: log2 ratio of Biotin-Ahx-Ub-VS probe labelling

Chain of USP34 (Q70CQ2 whole entry, the tested form may be a part): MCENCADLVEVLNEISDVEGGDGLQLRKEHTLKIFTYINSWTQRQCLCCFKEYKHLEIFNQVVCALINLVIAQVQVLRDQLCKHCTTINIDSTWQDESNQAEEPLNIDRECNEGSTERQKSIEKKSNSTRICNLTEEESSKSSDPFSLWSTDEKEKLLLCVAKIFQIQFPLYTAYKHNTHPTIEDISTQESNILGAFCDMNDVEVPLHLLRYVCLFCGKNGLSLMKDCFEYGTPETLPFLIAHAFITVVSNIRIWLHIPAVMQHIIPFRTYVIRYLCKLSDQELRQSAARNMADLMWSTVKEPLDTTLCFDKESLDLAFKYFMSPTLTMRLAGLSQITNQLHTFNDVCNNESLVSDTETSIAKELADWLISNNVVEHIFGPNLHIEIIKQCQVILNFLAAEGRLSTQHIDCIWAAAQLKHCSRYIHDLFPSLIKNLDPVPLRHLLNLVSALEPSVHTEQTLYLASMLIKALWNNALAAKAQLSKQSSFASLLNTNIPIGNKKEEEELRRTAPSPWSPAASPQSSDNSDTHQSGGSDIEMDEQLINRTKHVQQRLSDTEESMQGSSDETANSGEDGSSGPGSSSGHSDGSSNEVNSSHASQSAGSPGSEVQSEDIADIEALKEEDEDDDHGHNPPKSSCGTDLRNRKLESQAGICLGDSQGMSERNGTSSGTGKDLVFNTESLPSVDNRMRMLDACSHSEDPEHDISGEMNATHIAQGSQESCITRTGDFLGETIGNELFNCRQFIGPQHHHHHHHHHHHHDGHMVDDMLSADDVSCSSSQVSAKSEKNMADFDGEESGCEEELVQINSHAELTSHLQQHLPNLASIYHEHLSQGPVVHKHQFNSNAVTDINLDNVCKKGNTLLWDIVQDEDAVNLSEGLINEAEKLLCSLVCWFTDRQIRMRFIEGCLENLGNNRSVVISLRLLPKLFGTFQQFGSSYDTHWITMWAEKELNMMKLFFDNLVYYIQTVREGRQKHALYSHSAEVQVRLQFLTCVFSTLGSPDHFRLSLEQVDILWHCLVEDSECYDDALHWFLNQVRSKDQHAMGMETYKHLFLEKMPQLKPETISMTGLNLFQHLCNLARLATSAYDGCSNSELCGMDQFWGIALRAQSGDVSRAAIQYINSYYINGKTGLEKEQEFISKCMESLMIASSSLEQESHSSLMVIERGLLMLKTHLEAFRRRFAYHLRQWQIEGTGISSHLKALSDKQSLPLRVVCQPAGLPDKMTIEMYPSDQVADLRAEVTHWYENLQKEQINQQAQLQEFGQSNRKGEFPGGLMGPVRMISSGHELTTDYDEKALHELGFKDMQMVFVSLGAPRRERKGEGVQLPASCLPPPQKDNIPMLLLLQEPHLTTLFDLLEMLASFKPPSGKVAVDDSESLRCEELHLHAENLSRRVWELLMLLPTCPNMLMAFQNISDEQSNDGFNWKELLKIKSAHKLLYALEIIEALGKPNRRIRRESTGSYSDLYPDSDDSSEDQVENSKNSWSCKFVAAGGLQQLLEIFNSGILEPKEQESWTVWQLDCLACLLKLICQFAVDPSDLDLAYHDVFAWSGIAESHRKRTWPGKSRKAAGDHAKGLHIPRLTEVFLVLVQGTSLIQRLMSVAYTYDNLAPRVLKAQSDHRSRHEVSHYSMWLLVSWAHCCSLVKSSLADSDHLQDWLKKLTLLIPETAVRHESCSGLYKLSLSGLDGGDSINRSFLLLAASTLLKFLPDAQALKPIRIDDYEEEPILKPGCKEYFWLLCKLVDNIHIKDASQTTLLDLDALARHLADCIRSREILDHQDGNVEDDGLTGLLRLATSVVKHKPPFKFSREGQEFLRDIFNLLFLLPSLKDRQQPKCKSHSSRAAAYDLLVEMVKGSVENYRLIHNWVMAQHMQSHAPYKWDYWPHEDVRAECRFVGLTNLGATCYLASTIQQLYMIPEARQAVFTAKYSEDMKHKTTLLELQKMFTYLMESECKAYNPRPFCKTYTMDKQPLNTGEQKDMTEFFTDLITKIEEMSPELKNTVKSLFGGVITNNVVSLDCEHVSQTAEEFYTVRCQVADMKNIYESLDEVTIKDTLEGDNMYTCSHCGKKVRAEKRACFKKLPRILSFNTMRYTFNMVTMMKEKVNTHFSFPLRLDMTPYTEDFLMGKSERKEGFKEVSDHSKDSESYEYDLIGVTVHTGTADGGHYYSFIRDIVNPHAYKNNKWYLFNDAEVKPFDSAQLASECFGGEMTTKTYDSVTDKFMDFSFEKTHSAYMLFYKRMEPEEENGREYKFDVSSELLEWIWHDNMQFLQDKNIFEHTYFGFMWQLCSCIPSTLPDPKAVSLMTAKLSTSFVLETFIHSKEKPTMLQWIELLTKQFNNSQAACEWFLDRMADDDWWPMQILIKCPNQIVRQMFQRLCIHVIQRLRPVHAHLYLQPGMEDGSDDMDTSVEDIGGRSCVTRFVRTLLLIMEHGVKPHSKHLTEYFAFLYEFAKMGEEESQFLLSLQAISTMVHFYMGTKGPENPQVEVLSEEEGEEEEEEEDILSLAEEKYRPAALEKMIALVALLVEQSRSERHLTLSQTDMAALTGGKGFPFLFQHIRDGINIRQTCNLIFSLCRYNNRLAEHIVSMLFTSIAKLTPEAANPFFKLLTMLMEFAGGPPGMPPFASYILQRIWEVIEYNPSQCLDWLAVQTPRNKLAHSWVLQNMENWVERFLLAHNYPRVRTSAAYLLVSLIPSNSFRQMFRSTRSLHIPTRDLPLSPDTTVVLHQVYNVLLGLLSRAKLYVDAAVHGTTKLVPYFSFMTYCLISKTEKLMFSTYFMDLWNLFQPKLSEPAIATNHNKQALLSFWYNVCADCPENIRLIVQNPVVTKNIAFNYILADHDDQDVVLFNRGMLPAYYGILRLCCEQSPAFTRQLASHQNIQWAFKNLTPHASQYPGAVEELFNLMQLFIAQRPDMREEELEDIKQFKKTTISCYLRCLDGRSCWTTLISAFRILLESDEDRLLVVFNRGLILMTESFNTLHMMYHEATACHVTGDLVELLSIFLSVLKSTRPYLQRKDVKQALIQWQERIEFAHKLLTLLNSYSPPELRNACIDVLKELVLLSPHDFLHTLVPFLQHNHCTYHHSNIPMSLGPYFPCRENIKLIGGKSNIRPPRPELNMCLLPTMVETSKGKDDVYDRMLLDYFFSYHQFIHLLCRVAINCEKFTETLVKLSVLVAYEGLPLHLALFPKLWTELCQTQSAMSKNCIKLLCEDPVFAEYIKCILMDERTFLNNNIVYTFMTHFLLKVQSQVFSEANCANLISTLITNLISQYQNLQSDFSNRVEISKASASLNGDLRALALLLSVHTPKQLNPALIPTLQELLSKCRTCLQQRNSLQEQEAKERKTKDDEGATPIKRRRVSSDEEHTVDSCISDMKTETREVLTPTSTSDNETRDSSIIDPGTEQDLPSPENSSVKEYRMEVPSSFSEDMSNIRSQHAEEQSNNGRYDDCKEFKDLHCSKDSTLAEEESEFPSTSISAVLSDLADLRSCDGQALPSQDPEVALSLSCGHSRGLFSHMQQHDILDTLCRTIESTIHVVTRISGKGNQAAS

CC(NC(=O)CCl)c1cccc(Cl)c1 (stereo not given)
inactive: USP34 -0.653 | USP36 -0.283 | USP38 -0.175 | USP39 -0.294 | USP4 -0.239
